Screening data deposited in PubChem by National Center for Advancing Translational Sciences (NCATS).
The list is not random: actives were taken first. Their share in the collection is about 21%.
Pf growth 96h = inhibits malaria parasite growth, 96 h; P. falciparum luciferase reporter growth, 96 h; AID 504834; Potency, µM (doses to about 28.7 µM), actives largely listed as inhibitors; actives 6.9% (n = 320,000)
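Compounds incubated with erythrocytes infected by luciferase-expressing P. falciparum (2% hematocrit, 0.05% parasitemia final) for 96 hours, 37 C in 5% CO2. Growth inhibition scored as decreased luciferase luminescence.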
Cycloheximide cs = affects cycloheximide protein synthesis inhibition readout, counter-screen. cell reporter, cycloheximide protein synthesis inhibition counterscreen. max response, %. actives 12% (n = 300,000). AID 2314; in the data active means max response mostly above about 13%, no sharp cut-off; inactive means mostly below about 14%; further: read at 38.3 µM for the half of the compounds with a filed dose
Shiga toxin inh = blocks Shiga toxin action in Vero cells | AID 2315 | inhibition, % at 38.7 µM | actives 9.2% (n = 290,000) | Vero cells, Shiga toxin protein synthesis inhibition reporter; in the data active means inhibition mostly above about 28%, no sharp cut-off; inactive means mostly below about 43%
NS1 inh = influenza NS1 inhibition; Potency, µM (doses to about 46.1 µM); actives 0.4% (n = 270,000); AID 2326; calls by dose curve; further: actives are rising curves; nearly all actives have a fitted effect of over 50% in size
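A cell-based growth assay was used: compounds that relieve NS1-induced slow growth of budding yeast raise OD600. Assay medium was yeast nitrogen base with ammonium sulphate and -URA supplement, pH 6.0, with 2% galactose.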
SARS PLP yeast = inhibitors of SARS-CoV papain-like protease in yeast; Potency, µM (doses to about 32.9 µM), actives largely listed as activators; actives 0.19% (n = 330,000); AID 485353; S. cerevisiae expressing SARS-CoV PLpro, growth rescue; calls by dose curve; further: nearly all actives have a fitted effect of over 55% in size
Pf growth 48h = inhibits P. falciparum growth in the first generation, 48 h; actives 5.9% (n = 310,000); P. falciparum luciferase growth in erythrocytes, 48 h; Potency, µM (titrated, usually from 28.7 µM), hits mostly inhibitors; AID 504832
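Read-out is firefly luciferase luminescence from an integrated reporter in P. falciparum, so falling signal marks reduced parasite growth. Infected erythrocytes were at 2% hematocrit and 0.1% parasitemia (final) in Albumax-supplemented RPMI 1640.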
Of the large screens only hits and unclear results are named; the others gave an inactive call. Unless noted, the call rests on the fitted dose curve; in most records, active means well fitted inhibition curve with a large enough effect; inconclusive means small, poorly fitted or top-dose-only effect, or another doubt; inactive means no such curve, though single readings can be large or run the other way.

N/C(=N\OC(=O)c1cccc(F)c1)c1cccc([N+](=O)[O-])c1	Cycloheximide cs 18, Shiga toxin inh 31
O=C(Nc1ccccc1Cl)OC1CN2CCC1CC2 (stereo not drawn)	Pf growth 48h inconclusive
N/C(=N\OC(=O)Cc1ccc(-c2ccccc2)cc1)c1cccc([N+](=O)[O-])c1	none
COC(=O)c1ccc(NC(=O)CN2C(=O)CSC2=O)cc1	Cycloheximide cs 15 (no result: Pf growth 96h)
CCCc1ccc(OCc2nc(-c3ccc(NC(=O)c4ccco4)cc3)no2)cc1	Pf growth 96h inconclusive, Cycloheximide cs 47, Pf growth 48h inconclusive
CCCCOc1ccc(CN2CCCCC2)cc1	Cycloheximide cs 17, Shiga toxin inh 45
O=[N+]([O-])c1ccc(S(=O)(=O)CC2CSc3nc4ccccc4n32)cc1 (stereo not drawn)	none
Cc1oc2c(c(C)cc3oc(=O)c(CC(=O)N[C@@H](CCCNC(N)=O)C(=O)O)c(C)c32)c1C	none
CCN(c1ccccc1)S(=O)(=O)c1ccc(OC)c(NC(=O)CCc2nc3ccccc3c(=O)[nH]2)c1	Pf growth 96h inconclusive, Pf growth 48h inconclusive (no result: Cycloheximide cs, Shiga toxin inh, NS1 inh)
CCOC(=O)c1c(CN2CCN(C)CC2)n(-c2ccccc2)c2cc(Br)c(O)cc12	Pf growth 96h inconclusive, Pf growth 48h inconclusive
CCC1Nc2ncnc(N3CCN(c4ccccc4)CC3)c2N(Cc2ccc(Br)cc2)C1=O (stereo not drawn)	Pf growth 96h inconclusive, Pf growth 48h 12µM (no result: Cycloheximide cs, Shiga toxin inh, NS1 inh)
O=C(Nc1ccncc1)c1cn(-c2ccccc2)nc1-c1cccs1	Pf growth 96h 2.9µM, Cycloheximide cs 44 (no result: Pf growth 48h)
COc1ccc(NC(=O)C2CCN(S(=O)(=O)c3ccc4c(c3)CC(C)N4C(C)=O)CC2)c(OC)c1 (stereo not drawn)	Pf growth 96h inconclusive, Pf growth 48h inconclusive
O=C(Nc1ccc(Cl)cc1)OC1CN2CCC1CC2 (stereo not drawn)	Cycloheximide cs 27, Shiga toxin inh 42
COc1ccc(/C=N/NS(=O)(=O)c2ccc(C)cc2)cc1	Pf growth 96h 3.29µM
COc1ccccc1CNc1ncnc2sccc12	none
COc1ccc(/C=C/C(=O)CC(O)(c2ccccc2)C(F)(F)F)cc1 (stereo not drawn)	Pf growth 96h inconclusive, Pf growth 48h 13.1µM
FC(F)Sc1nc(-c2ccccc2)c(-c2ccccc2)n1C(F)F	Pf growth 96h 3.3µM
N#CCCN(CCC#N)S(=O)(=O)c1ccc(C(=O)Nc2nc(-c3ccccc3)c(C(=O)c3ccccc3)s2)cc1	none
COc1ccccc1N1CCN(C(=O)c2cc(-c3ccc(C)cc3)on2)CC1	Cycloheximide cs 19, Shiga toxin inh 55 (no result: Pf growth 96h)
O=C(Nc1ccc(F)c(S(=O)(=O)N2CCOCC2)c1)C1CCCCC1	Pf growth 96h inconclusive, Pf growth 48h 13µM (no result: Cycloheximide cs, Shiga toxin inh, NS1 inh)
COc1cccc(N2CCN(c3ncnc4c3cnn4-c3ccc(C)cc3C)CC2)c1	Pf growth 96h 5.86µM, Cycloheximide cs 17.1 (no result: Pf growth 48h)
CN(Cc1ccccc1)c1nc(N)c([N+](=O)[O-])c(NCc2ccccc2)n1	Pf growth 96h inconclusive, Pf growth 48h inconclusive
CC1Oc2ccccc2N(CC(=O)NCc2cccs2)C1=O (stereo not drawn)	Cycloheximide cs 19, Shiga toxin inh 31
COc1ccccc1NC(=O)COC(=O)C1CCN(/C=C/C(=O)C(F)(F)F)CC1	none
C#CCN1C(=O)S/C(=C/C=C/c2ccc(N(C)C)cc2)C1=O	Pf growth 96h inconclusive, Cycloheximide cs 47.1, Shiga toxin inh 115.6
C#CC[N+](C)(C)CCCCCCCC	Pf growth 96h inconclusive, Pf growth 48h 3.7µM
COc1ccc(-c2cc(=NCC(=O)O)c3ccccc3o2)cc1	Cycloheximide cs 28, Shiga toxin inh 62
CC(C)CC(NC(=O)C1CCC(C)CC1)C(=O)Nc1ccc2c(c1)OCCO2 (stereo not drawn)	Cycloheximide cs 44, Shiga toxin inh 122 (no result: Pf growth 48h)
NS(=O)(=O)c1ccc(NNC(=O)c2sccc2Cl)cc1	none
CC(C)C(CCN1C(=O)CCC1=O)C1CCOC(C)(C)C1 (stereo not drawn)	Pf growth 96h inconclusive
O=C1CN(c2nc(-c3cccs3)nc3sc4c(c23)CCCC4)CCN1	Pf growth 96h inconclusive, Cycloheximide cs 35, Shiga toxin inh 58
COc1ccccc1NC(=O)CNC(=O)c1ccc(Br)o1	Pf growth 96h 0.029µM
Cn1cc(CN2CCC(C(=O)Nc3ccc(Oc4ccccc4F)cc3)CC2)cn1	Pf growth 96h inconclusive
ClC(Br)=C(n1cnc2ccccc21)n1cnc2ccccc21	Pf growth 48h 10.4µM
CCS(=O)(=O)n1c(Cc2cccs2)nc2ccccc21	none (no result: Cycloheximide cs, Shiga toxin inh, NS1 inh)
O=C(Nc1nnc(COc2ccc(Br)cc2)s1)c1ccco1	none
CCOCN(C(=O)Cn1c(CO)nc2ccccc21)c1c(C)cccc1CC	Pf growth 96h 10µM
CC(=O)c1c(C)nc(-c2ccc(Cl)cc2)nc1N	Cycloheximide cs 43.9, Shiga toxin inh 96.0 (no result: NS1 inh)
Cc1nc(C)n(C(C)CC(=O)O)n1 (stereo not drawn)	none
COc1ccc(N(CC(=O)N2c3ccccc3CC2C)S(=O)(=O)c2c(C)noc2C)cc1 (stereo not drawn)	Pf growth 48h 12µM
COc1ccc(OC)c(-c2cc(C(=O)N3CCc4ccccc4C3)no2)c1	Pf growth 96h 9.3µM
O=C(CC1C(=O)NCCN1Cc1c(F)cccc1Cl)NCCCOc1cccnc1 (stereo not drawn)	Pf growth 96h 15µM
O=C1c2cccnc2C(Nc2ccccc2Br)N1Cc1ccco1 (stereo not drawn)	none (no result: NS1 inh)
O=C(N/N=C/c1ccco1)c1ccc(OCc2ccccc2)cc1	Cycloheximide cs 11, Pf growth 48h inconclusive
COc1cc(/C=N/N2CCCCC2)cc(OC)c1O	none
O=C(Nn1cnnc1)c1ccccc1-c1ccccc1	none (no result: Pf growth 96h)
O=C(/C=C/c1c(Cl)nc2ccccn12)Nc1ccc(F)cc1	Pf growth 96h inconclusive, Cycloheximide cs 15, Pf growth 48h inconclusive (no result: NS1 inh)
CN1CCN(C(=O)CCN2C(=O)/C(=C/c3ccc(F)cc3)SC2=S)CC1	Pf growth 48h inconclusive
Cc1ccsc1CN(C)CC(=O)NCC(=O)Nc1ccc(F)c(F)c1F	none (no result: Pf growth 96h, Cycloheximide cs, Shiga toxin inh, NS1 inh, Pf growth 48h)
O=C(Cn1cnc2ccccc21)N/N=C/c1ccccc1[N+](=O)[O-]	none
Cc1ccc(N2C(=O)N3[C@H](c4ccc(Cl)cc4)[C@@H]4C(=O)N(C5CCCCC5)C(=O)[C@@H]4[C@]3(Cc3ccccc3)C2=O)cc1	Pf growth 96h 3.7µM, Cycloheximide cs 9.7, Shiga toxin inh 19.3, Pf growth 48h inconclusive
CC(C)CC(NC(=O)C1CCC(C)CC1)C(=O)Nc1ccccc1F (stereo not drawn)	Pf growth 48h inconclusive
CCc1cc(C(=O)Cc2ccc(F)cc2)c(O)cc1O	Pf growth 48h inconclusive
O=C(NCc1ccccc1)N1CCC(c2nc3ccccc3[nH]2)CC1	none
COc1ccc(CCNC(=O)Cn2cc(C(F)(F)F)cc(Cl)c2=O)cc1	none
